Laboratory results as given in PubChem BioAssay AID504809 (National Center for Advancing Translational Sciences (NCATS), 2011).
Inconclusive results are not listed. Activity calls are given as the source filed them. The call rests on the fitted dose curve; in most records, active means well fitted curve in the direction sought with a large enough effect; inconclusive means small, poorly fitted or top-dose-only effect, or another doubt; inactive means no such curve, though single readings can be large or run the other way.

Assay: Followup screen for small molecules that induce DNA re-replication in MCF 10A normal breast cells
Conditions: MCF 10A DNA re-replication, Hoechst nuclear intensity, 48 h; series mostly up to 46.1 µM; re-replication activation: at the top concentration
Description: NIH Molecular Libraries Probe Production Network [MLPCN] NIH Chemical Genomics Center [NCGC] MLPCN Grant: Fast Track K99 CA136555 Assay Provider: Melvin DePamphilis, NICHD, NIH Assay Overview Eukaryotic cells normally restrict genome duplication to once per cell division. When this process is aberrant, DNA re-replication occurs when cells reinitiate DNA replication before the first round of replication is complete. DNA re-replication induces the DNA damage response, arrests cell proliferation, and triggers apoptosis. The cell cycle components cyclin A, Cdt-1, Cdc6 and geminin are critical regulators of this process and their misregulation results in DNA re-replication in normal and cancer cells. To identify compounds that induce re-replication in normal cells, an image-based assay was used to measure DNA content of nuclei, as detected by the fluorescent DNA binding dye, Hoechst. Cell nuclei were imaged by a fluorescence scanning plate imager and compounds that induce DNA re-replication were identified by the increase of nuclei with elevated fluorescence intensity.
Assay Protocol Summary For screening, 250 cells in 5 uL/well were dispensed into black clear 1536-well plates (Aurora) using a solenoid-based dispenser. Following transfer of 23 nL compound or DMSO vehicle by a pin tool, the plates were incubated 48 hr at 37 C and 5% CO2. After addition of 1 uL/well Hoescht stain, the plates were incubated 40 min at 37 C, 5% CO2 and total intensity of fluorescent objects (nuclei) were enumerated by an Acumen Explorer Ex3 (TTP LabTech) fluorescence scanning plate imager (405 nm excitation, 500-530 nm emission). Keywords: NIH Roadmap, MLPCN, MLI, MLSMR, qHTS, NCGC, DNA replication, cancer

Row | SMILES | re-replication activation | Potency
1 | NCC#Cc1ccccc1 | 14.6% (inactive) | –
2 | COc1cc([C@@H]2c3cc4c(cc3[C@H](O)[C@@H]3COC(=O)[C@H]23)OCO4)cc(OC)c1OC | – | 26.8 nM (active)
3 | CC(C)NP(=O)(NC(C)C)OP(=O)(NC(C)C)NC(C)C | -3.1% (inactive) | –
